Records with an inconclusive call do not appear. Calls of active or inactive are those of the source. Unless noted, calls come from the whole dose curve; as a rule, active = well fitted curve in the direction sought with a large enough effect; inconclusive = small, poorly fitted or top-dose-only effect, or another doubt; inactive = no such curve, though single readings can be large; an effect the other way counts as inactive or inconclusive.
Assays:
[1] = qHTS for differential inhibitors of proliferation of Plasmodium falciparum line GB4 (AID 1816);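 note: parasite growth measured after 72 h incubation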
[2] = qHTS for differential inhibitors of proliferation of Plasmodium falciparum line 3D7 (AID 1876);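 note: parasite growth measured after three days of culture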
[3] = qHTS for differential inhibitors of proliferation of Plasmodium falciparum line D10 (AID 1877);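 note: parasites grown with compound for 72 h before DNA staining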
[4] = qHTS for differential inhibitors of proliferation of Plasmodium falciparum line Dd2 (AID 1882); note: nearly all actives have a fitted effect of over 65% in size
How it was run: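 Dd2-infected erythrocytes (0.3% parasitemia, 2.5% hematocrit final) incubated with compound 72 h at 37 C, 5% CO2; lysed with saponin/Triton buffer containing SYBR Green I, incubated overnight in the dark, then read by fluorescence (485/535 nm). Normalized to 0.29 uM artemisinin and DMSO.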

[5] = qHTS for differential inhibitors of proliferation of Plasmodium falciparum line W2 (AID 1883);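 note: parasites grown with compound for 72 h before lysis and staining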
[6] = qHTS for differential inhibitors of proliferation of Plasmodium falciparum line HB3 (AID 1886);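 note: parasites grown with compound for 72 h before SYBR Green readout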
[7] = biological target: Ferritin light chain (Equus caballus) (UniProt P02791); test: qHTS Validation Assay for Identification of Novel General Anesthetics (AID 2323)
Chain of Ferritin light chain (Equus caballus) (P02791 2-175 limits assumed): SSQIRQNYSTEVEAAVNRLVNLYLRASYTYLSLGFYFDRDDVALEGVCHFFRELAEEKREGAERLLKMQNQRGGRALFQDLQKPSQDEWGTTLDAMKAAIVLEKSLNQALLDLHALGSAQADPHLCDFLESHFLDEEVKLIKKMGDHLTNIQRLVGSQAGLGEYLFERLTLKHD
How it was run: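 Competitive displacement of the profluorescent anesthetic 1-AMA (50% saturated, PBS) from 10 uM apoferritin, 10 min, room temperature. Activity is normalized 380/535 nm fluorescence; concentration-response fitted with a four-parameter Hill equation.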

[8] = biological target: ATP-dependent DNA helicase Q1 (Homo sapiens) (UniProt P46063); test: qHTS Validation Assay for Inhibitors of RecQ-Like Dna Helicase 1 (RECQ1) (AID 2353)
How it was run: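 50 nM RECQ1T1 preincubated 15 min with compound in Tris pH 8.0 buffer with MgCl2, DTT, Tween-20 and 2.5 ug/ml poly(dI-dC); started with 200 nM TAMRA/BHQ-2 forked duplex and 2 mM ATP. Unwinding read as fluorescence (525/598 nm), two reads 2 h apart.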

[9] = biological target: RecQ-like DNA helicase BLM (Homo sapiens) (UniProt P54132); test: qHTS Validation Assay for Inhibitors of Bloom's syndrome helicase (BLM) (AID 2364)
Chain of RecQ-like DNA helicase BLM (Homo sapiens) (P54132 whole entry, looked up): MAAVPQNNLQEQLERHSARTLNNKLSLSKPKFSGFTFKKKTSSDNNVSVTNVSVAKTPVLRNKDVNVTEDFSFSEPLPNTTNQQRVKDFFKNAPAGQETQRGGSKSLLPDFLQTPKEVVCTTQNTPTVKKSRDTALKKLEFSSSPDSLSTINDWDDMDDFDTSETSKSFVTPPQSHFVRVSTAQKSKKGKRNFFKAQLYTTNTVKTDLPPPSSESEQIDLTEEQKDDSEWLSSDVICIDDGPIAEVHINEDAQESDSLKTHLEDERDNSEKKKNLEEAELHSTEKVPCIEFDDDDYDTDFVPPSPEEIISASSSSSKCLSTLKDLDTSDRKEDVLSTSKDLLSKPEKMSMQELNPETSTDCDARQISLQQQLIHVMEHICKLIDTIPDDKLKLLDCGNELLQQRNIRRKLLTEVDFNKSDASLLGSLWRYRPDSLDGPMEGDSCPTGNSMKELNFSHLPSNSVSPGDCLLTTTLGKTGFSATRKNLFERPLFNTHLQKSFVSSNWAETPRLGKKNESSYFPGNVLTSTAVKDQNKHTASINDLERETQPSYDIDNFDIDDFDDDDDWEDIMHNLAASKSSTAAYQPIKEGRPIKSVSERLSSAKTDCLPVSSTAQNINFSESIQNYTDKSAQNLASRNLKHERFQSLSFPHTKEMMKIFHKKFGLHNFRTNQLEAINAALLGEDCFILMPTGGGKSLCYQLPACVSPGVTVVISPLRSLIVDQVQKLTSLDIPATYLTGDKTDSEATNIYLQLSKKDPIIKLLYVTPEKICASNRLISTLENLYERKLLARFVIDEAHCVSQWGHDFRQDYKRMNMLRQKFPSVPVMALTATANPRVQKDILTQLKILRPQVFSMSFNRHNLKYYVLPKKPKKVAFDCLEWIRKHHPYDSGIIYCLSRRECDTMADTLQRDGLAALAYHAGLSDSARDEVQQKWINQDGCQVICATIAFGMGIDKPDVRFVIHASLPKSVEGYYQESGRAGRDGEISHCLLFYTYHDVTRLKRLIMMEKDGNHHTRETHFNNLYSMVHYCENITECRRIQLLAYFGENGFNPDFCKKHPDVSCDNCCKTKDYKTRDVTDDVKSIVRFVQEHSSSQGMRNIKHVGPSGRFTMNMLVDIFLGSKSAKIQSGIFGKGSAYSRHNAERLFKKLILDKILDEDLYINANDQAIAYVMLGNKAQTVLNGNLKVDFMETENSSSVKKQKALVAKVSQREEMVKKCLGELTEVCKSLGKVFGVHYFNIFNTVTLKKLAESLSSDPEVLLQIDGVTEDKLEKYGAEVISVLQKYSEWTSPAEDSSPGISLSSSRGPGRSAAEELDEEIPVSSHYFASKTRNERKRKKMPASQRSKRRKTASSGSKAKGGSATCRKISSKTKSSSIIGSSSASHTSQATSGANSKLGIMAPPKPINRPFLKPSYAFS
How it was run: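 BLM 50 nM in 25 mM Tris-HCl pH 8.0, 5 mM NaCl, 2 mM MgCl2, 1 mM DTT, 0.01% Tween-20, 2.5 ug/ml poly(dI-dC); 15 min cpd preinc, RT. Start: 200 nM forked DNA + 2 mM ATP (final). TAMRA read, 2 reads 2 h apart.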

[10] = Validation screen for small molecules that induce DNA re-replication in MCF 10A normal breast cells (AID 463097); note: nearly all actives have a fitted effect of over 60% in size
How it was run: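 Read-out is Hoechst total nuclear intensity by fluorescence scanning imager, flagging increased high-DNA-content nuclei. Compounds were incubated with MCF 10A cells for 48 hr (37 C, 5% CO2) before 40 min staining.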

[11] = qHTS Assay for Identification of Small Molecule Inducers of Hypoxia Response (AID 2120; active = well fitted curve in the direction sought with a large enough effect in the signal ratio, with a control signal flat, not every such curve was filed as active; the % refers to the signal ratio)
How it was run: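 ME-180 HRE-bla cells plated in Opti-MEM/0.5% dialyzed FBS, rested 4-5 h, then dosed with compound titrations by pin tool. After 17 h at 37 degrees C, CCF4 dye loaded 2.5 h at RT; 460/530 nm ratio gave %Activity and AC50.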

[12] = Cytometric Cell-Based qHTS for Inhibitors of the mTORC1 Signaling Pathway in MEF (Tsc2-/-, p53-/-) Cells (AID 2660);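 note: percent of cells above a phospho-rpS6 to PI ratio cutoff in each well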
How it was run: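 Cells are plated, treated with compound for 24 hrs at 37 degree Celsius, then fixed, blocked and immunostained for phospho-rpS6 Ser235/236. Propidium iodide counterstain follows. Per-well % positive cells is derived from the PI-normalized phospho-S6 signal.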

[13] = High Content Imaging Cell-Based qHTS for Inhibitors of the mTORC1 Signaling Pathway in MEF (Tsc2-/-, p53-/-) Cells (AID 2666); settings: at 38.3 µM (top of the series);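 note: percent of cells scored positive for phospho-rpS6 Ser235/236 immunostaining by imaging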
How it was run: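 Read-out: % positive cells per well, with thresholds from highest- and lowest-signal wells, based on phospho-rpS6 (Ser235/236) intensity normalized to Hoechst nuclear stain. Cells: Tsc2-/-, p53-/- MEFs carrying empty vector; compound 24 hrs, 37 degree Celsius.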

[14] = High Content Imaging Cell-Based qHTS for Inhibitors of the mTORC1 Signaling Pathway in MEF Cells (AID 2667);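 note: Tsc2-/- p53-/- MEFs stably re-expressing wild-type Tsc2 exposed 24 h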
How it was run: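 MEF (Tsc2-/-, p53-/-, WT Tsc2 re-expressed); cpd 24 h, 37 °C; PFA fix; Alexa-488 anti-p-rpS6 Ser235/236, PI, Hoechst; IN Cell imaging; Hoechst/Alexa-488 intensity ratio; % active cells, thresholds set from rapamycin and DMSO wells.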

[15] = Cytometry Cell-Based qHTS for Inhibitors of the mTORC1 Signaling Pathway in MEF cells (AID 2668);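 note: Tsc2-/- p53-/- mouse embryonic fibroblasts stably re-expressing wild-type Tsc2; percent cells positive for phospho-rpS6 Ser235/236 relative to propidium iodide stain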
How it was run: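 Phospho-rpS6 (Ser235/236) immunofluorescence over PI signal, scored as % positive cells using thresholds from 7.5 nM rapamycin and DMSO wells, after 24 h compound exposure of WT-Tsc2-rescued Tsc2-/-, p53-/- MEFs. PI cell count recorded for viability.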

[16] = biological target: Ubiquitin carboxyl-terminal hydrolase 2 (Homo sapiens) (UniProt O75604); test: qHTS Validation Assay for Inhibitors of Ubiquitin-specific Protease USP2a Using CHOP2 as the Reporter (AID 463106)
Chain of Ubiquitin carboxyl-terminal hydrolase 2 (Homo sapiens) (O75604 whole entry, looked up): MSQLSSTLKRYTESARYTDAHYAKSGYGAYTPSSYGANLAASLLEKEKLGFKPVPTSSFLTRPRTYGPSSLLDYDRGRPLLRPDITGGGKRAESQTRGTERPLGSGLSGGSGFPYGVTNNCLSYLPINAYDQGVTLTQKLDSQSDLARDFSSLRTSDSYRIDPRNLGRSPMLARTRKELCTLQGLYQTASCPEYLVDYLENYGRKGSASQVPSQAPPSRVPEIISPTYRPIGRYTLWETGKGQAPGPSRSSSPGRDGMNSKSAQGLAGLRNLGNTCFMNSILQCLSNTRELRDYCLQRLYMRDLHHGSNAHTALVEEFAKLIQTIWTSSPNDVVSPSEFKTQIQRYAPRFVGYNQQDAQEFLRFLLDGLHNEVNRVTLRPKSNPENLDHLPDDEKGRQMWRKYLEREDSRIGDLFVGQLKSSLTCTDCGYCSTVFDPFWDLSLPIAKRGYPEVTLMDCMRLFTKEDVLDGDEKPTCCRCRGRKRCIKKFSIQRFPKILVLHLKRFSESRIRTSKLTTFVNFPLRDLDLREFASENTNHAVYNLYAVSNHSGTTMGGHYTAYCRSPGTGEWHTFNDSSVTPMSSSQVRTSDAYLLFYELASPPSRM
How it was run: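 USP2 core (10nM final) was preincubated with compound for 30min at RT in 20mM Tris-HCl pH 8.0, 2mM CaCl2, 2mM beta-mercaptoethanol, 0.05% CHAPS. Ub-CHOP2 and reporter substrate (25nM each) were added, and fluorescence (Ex 485/Em 531nm) was read after 60min.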

[17] = biological target: DNA polymerase III PolC-type (Bacillus subtilis (strain 168)) (UniProt P13267); test: qHTS Validation Assay for the Inhibitors of DNA Replication in Gram-Positive Bacteria (AID 485295);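 note: reconstituted holoenzyme with PolC plus beta clamp SSB and primase; PicoGreen fluorescence of double-stranded DNA made on primed circular M13 template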
Chain of DNA polymerase III PolC-type (Bacillus subtilis (strain 168)) (P13267 whole entry, looked up): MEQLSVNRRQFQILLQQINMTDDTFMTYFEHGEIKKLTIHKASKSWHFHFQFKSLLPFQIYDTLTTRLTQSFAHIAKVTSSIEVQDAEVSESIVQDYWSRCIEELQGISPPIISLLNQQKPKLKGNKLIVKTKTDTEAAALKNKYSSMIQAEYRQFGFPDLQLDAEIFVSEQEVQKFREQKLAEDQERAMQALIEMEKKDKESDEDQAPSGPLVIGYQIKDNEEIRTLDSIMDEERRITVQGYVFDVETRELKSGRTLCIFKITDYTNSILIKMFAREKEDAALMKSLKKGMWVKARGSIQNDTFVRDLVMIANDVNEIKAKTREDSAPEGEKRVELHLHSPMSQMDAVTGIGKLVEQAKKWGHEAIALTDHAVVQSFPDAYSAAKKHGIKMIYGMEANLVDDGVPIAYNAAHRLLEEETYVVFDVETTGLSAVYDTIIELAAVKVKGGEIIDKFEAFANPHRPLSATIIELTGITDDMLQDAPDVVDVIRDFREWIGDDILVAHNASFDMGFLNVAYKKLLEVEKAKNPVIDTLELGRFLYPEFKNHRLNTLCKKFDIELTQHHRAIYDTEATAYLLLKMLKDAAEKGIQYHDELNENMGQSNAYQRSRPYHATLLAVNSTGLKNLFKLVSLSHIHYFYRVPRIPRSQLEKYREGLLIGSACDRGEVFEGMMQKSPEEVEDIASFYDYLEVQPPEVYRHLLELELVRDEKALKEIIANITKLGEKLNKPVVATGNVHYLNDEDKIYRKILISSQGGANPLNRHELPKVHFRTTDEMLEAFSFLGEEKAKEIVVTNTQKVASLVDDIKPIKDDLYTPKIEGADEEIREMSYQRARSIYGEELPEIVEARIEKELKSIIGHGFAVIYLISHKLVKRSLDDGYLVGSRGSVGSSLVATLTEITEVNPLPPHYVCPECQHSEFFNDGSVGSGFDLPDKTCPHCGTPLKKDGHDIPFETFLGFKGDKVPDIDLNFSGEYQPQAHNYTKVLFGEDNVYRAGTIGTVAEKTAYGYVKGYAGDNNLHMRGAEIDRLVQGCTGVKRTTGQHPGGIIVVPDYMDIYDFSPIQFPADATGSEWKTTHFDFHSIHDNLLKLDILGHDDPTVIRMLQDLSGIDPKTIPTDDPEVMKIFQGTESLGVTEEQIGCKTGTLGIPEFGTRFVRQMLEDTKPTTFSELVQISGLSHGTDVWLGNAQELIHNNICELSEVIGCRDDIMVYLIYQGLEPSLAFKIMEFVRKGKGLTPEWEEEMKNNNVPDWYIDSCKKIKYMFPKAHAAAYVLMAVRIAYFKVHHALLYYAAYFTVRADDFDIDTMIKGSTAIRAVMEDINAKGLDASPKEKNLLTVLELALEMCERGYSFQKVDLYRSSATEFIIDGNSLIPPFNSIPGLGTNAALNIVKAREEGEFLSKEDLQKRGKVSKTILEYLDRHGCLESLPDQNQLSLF
How it was run: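 Double-stranded DNA product detected by PicoGreen fluorescence after EDTA quench. Compound incubated with B. subtilis holoenzyme (PolC, beta subunit, SSB, primase) before substrate addition; primed replication of M13Gori with dNTPs and NTPs at room temperature; DMSO defines 0% inhibition.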

[18] = biological target: Tumor susceptibility gene 101 protein (Homo sapiens) (UniProt Q99816); test: qHTS Validation Assay for Iinhibitors of HIV-1 Budding by Blocking the Interaction of PTAP/TSG101 (AID 485342; calls by dose curve)
Chain of Tumor susceptibility gene 101 protein (Homo sapiens) (Q99816 whole entry, looked up, the tested form may be a part): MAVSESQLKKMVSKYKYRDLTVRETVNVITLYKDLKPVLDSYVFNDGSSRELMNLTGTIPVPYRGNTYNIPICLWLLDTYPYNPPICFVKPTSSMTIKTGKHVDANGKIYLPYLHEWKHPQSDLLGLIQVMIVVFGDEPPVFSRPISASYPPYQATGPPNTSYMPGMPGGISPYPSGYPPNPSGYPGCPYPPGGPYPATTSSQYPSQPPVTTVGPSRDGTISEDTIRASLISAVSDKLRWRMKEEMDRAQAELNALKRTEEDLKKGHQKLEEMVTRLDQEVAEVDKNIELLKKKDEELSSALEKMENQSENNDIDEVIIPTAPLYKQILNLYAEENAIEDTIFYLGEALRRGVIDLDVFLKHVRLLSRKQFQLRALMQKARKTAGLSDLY
How it was run: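 Fluorescence polarization of 50 nM FITC-PTAP peptide bound to 10 uM Tsg101 binding domain was read after 20 min room-temperature incubation with compounds, in 10 mM HEPES pH 7.5, 0.15 M NaCl, 0.01% Tween 20.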

[19] = biological target: Beta-2 adrenergic receptor (Homo sapiens) (UniProt P07550); test: qHTS validation assay of beta-arrestin-biased ligands of beta2-adrenergic receptor (AID 485366)
Chain of Beta-2 adrenergic receptor (Homo sapiens) (P07550 whole entry, looked up): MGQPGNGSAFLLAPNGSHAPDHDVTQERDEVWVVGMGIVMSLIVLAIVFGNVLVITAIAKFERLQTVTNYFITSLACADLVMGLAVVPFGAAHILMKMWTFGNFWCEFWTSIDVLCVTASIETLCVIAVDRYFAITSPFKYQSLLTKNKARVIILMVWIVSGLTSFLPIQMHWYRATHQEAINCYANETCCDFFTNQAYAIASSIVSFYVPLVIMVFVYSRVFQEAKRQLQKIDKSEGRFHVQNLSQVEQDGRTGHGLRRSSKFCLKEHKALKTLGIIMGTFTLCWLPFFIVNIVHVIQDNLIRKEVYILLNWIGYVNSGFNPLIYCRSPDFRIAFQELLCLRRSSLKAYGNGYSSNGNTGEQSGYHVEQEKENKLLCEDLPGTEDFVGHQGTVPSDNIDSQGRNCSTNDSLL
How it was run: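 Values derive from curve-fitted %Activity of a luminescent beta-arrestin recruitment reporter; compounds tested up to 46 microM on Tango cells for 18 hr at 37 degrees C, 5% CO2.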

[20] = qHTS Validation Assay to Find Inhibitors of Chronic Active B-Cell Receptor Signaling (AID 485345; active = well fitted curve in the direction sought with a large enough effect in the main read-out, with a control signal flat, not every such curve was filed as active)
How it was run: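 TMD8 ABC-DLBCL cells with dox-inducible green luciferase–IκBα fusion and red native luciferase; compounds 46 uM–3 nM, 4 h at 37C with doxycycline in 0.5% FBS IMDM. Green/red ratio normalized to basal and 10 uM MG-132.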

Measured: outcome

N=c1ccn2c(n1)O[C@H]1[C@@H](O)[C@@H](CO)O[C@H]12
inactive: [1] | [2] | [3] | [4] | [5] | [6] | [7] | [8] | [9] | [10]

Cc1cc(O)c2c(c1)C(=O)c1cccc(O)c1C2=O
inactive: [11]

COc1ccc2cc([S+]([O-])Cc3ncc(C)c(OC)c3C)nc2c1
inactive: [12] | [13] | [14] | [15] | [16] | [17] | [18] | [19]

CN[C@H](CC(C)C)C(=O)N[C@H]1C(=O)N[C@@H](CC(N)=O)C(=O)N[C@@H]2C(=O)N[C@H]3C(=O)N[C@H](C(=O)N[C@H](C(=O)O)c4cc(O)cc(O)c4-c4cc3ccc4O)[C@H](O)c3ccc(c(Cl)c3)Oc3cc2cc(c3O[C@@H]2O[C@H](CO)[C@@H](O)[C@H](O)[C@@H]2O[C@H]2C[C@](C)(N)[C@H](O)[C@H](C)O2)Oc2ccc(cc2Cl)[C@H]1O
inactive: [12] | [13] | [14] | [15] | [16] | [17] | [18] | [20] | [19]

O=c1[nH]c(=O)n([C@H]2C[C@@H](O)[C@@H](CO)O2)cc1C=CBr
inactive: [12] | [13] | [14] | [15] | [16] | [17] | [18] | [20] | [19]
